Reference: PubChem BioAssay (NCI)
The panel holds about 79,000 compounds, 15% with a hit somewhere; the sample as a whole holds those more often. Cut-off read from the data, not from the text of the source: active = growth inhibition above about 70%; inactive = the rest.

How the values were obtained:
[1] = NCI Yeast Anticancer Drug Screen. Data for the rad50 strain (AID 155);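 note: 0% = growth of vehicle-only cultures of the same strain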; settings: S. cerevisiae rad50 strain growth inhibition; at 50.0 µM; hits give high values
Outline: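 Relative growth inhibition (compound vs vehicle) was measured in yeast with a defined repair-gene alteration.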

[2] = NCI Yeast Anticancer Drug Screen. Data for the mec2-1 strain (AID 157); settings: S. cerevisiae mec2-1 strain, at 50.0 µM, hits give high values
Outline: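 Each compound was tested on mec2-1 yeast, a strain altered in DNA damage repair or cell cycle control. Growth inhibition is reported relative to vehicle.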

[3] = NCI Yeast Anticancer Drug Screen. Data for the sgs1 mgt1 strain (AID 161);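 note: 0% = growth of cultures given vehicle only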; settings: S. cerevisiae sgs1 mgt1 strain, at 50.0 µM, hits give high values
Outline: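 Inhibition of yeast growth, normalised to vehicle-treated controls, is reported for a strain bearing genetic alterations in DNA damage repair.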

[4] = NCI Yeast Anticancer Drug Screen. Data for the cln2 rad14 strain (AID 165);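 note: 0% = growth equal to vehicle treated cultures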; settings: S. cerevisiae cln2 rad14 strain, at 50.0 µM, hits give high values
Outline: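 Test compounds were added to cln2 rad14 yeast cultures; inhibition of growth was then determined by comparison with vehicle treatment.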

[5] = NCI Yeast Anticancer Drug Screen. Data for the bub3 strain (AID 167); settings: S. cerevisiae bub3 mutant strain, at 50.0 µM, hits give high values
Outline: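 Screening used yeast with an engineered genetic alteration affecting cell cycle control. Compound-exposed cultures were compared with vehicle cultures, and reduced growth was taken as inhibition.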

[6] = NCI Yeast Anticancer Drug Screen. Data for the mlh1 rad18 strain (AID 175); settings: S. cerevisiae mlh1 rad18 strain growth inhibition; at 50.0 µM; hits give high values
Outline: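 Inhibition values reflect reduced growth of mutant yeast versus vehicle-treated controls following compound exposure; the mutations affect DNA damage repair.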

Measured: growth inhibition

CC(=O)C1=CCC2c3[nH]c4ccccc4c3CCN2C1 (stereo unspecified)
inactive: [1] 17.6% | [2] 4.1% | [3] 20.3% | [4] 25.7% | [5] 1.5% | [6] 18.9%

O=C1C(c2ccccc2)=C(c2ccccc2)/C1=C\c1ccc(Cl)cc1Cl
inactive: [1] 7.4% | [2] -5.9% | [3] -13.9% | [4] -8.9% | [5] 5.5% | [6] -13.8%

CC1Cn2c(nnc2-c2ccccc2O)S1 (stereo unspecified)
inactive: [1] -14.1% | [2] 0.6% | [3] -3.25% | [4] -2.95% | [5] -15.3% | [6] -12.6%

CCOC(=O)C(C#N)C1=CC(=O)C(=O)c2ccc(OC)cc21 (stereo unspecified)
inactive: [1] 14% | [2] 11.3% | [3] -5.5% | [4] 27.9% | [5] -9.95% | [6] 9.1%

O=C(COc1ccc(Cl)cc1)N1N=C(c2ccc(Cl)cc2)CC1(O)c1ccccc1 (stereo unspecified)
inactive: [1] -15.8% | [2] -29.8% | [3] -8.9% | [4] 0.85% | [5] -18.2% | [6] -10.6%

O=C1c2ccccc2C(=O)c2c3c(cc([N+](=O)[O-])c21)OCO3
inactive: [1] -18.2% | [2] 12.1% | [3] 9.05% | [4] 25.7% | [5] -3% | [6] -9.75%

O=S(=O)(NC1c2ccccc2Oc2ccccc21)c1ccc2ccccc2c1
inactive: [1] 28.4% | [2] 11.1% | [3] 16.6% | [4] 19.1% | [5] 9.65% | [6] 39.7%

OC1c2ccccc2CCCC1N1CCCCC1 (stereo unspecified)
inactive: [1] 41% | [2] 5.35% | [3] 27.8% | [4] 6.75% | [5] 12.1% | [6] 16.9%

N=C1C=CC2C(=Nc3ccccc3[N+]2=O)N1Cc1ccncc1 (stereo unspecified)
inactive: [1] -2.9% | [2] 1.3% | [3] -6% | [4] 1.45% | [5] 7.55% | [6] 22.8%

O=C(O)CC1CCCc2ccccc2C1CC(=O)O (stereo unspecified)
inactive: [1] 5.25% | [2] -4.3% | [3] 10.4% | [4] 8.8% | [5] 6.85% | [6] 7.4%

COC(=O)c1ccc(C(=O)c2ccc(OC)cc2OC)cc1
inactive: [1] -0.1% | [2] -4.05% | [3] -0.85% | [4] -58.8% | [5] 4.15% | [6] -17.4%

NC(N)=NS(=O)(=O)c1ccc(Nc2c3ccccc3nc3c(C(=O)NNCCO)cccc23)cc1
inactive: [1] -10.1% | [2] -2.85% | [3] 25.6% | [4] -7.7% | [5] 15.9% | [6] -1.65%

c1ccc2c(c1)c1c(n2CCOCCN2CCCCC2)CCCC1
inactive: [1] 33.9% | [2] 19.9% | [3] 29.3% | [4] 28.1% | [5] 28.4% | [6] 19.8%

Brc1cccc(-c2nnc(-c3cccc4ccccc34)o2)c1
inactive: [1] 1% | [2] -11.2% | [3] 0.5% | [4] -39.2% | [5] 6.7% | [6] -8.55%

O=S1c2ccccc2NC(c2ccc3ccccc3c2)CC1c1ccccc1 (stereo unspecified)
inactive: [1] -46.2% | [2] -22.1% | [3] -6.75% | [4] 1.9% | [5] 5.05% | [6] -18.2%

O=C1CCSc2nc(-c3ccc4c(c3)OCO4)nn21
inactive: [1] 7.2% | [2] -8.5% | [3] -13.3% | [4] 15.2% | [5] 4.6% | [6] 9.2%

N#CC(CC(=O)c1ccccc1)c1ccccc1 (stereo unspecified)
inactive: [1] -10.3% | [2] 4.95% | [3] -18.9% | [4] -28.9% | [5] -14.3% | [6] -7.05%

CCC(=O)OCC[N+](C)(C)C
inactive: [1] -29.2% | [2] -37.6% | [3] -22.9% | [4] -4.25% | [5] -38.5% | [6] -20.9%

O=C1Cc2c([nH]c3ccccc23)-c2ccccc2N1
inactive: [1] 25.1% | [2] 13.9% | [3] 13.8% | [4] 5.05% | [5] 35.8% | [6] 21.1%

CCOc1ccc(N2C(=O)C(=O)C(C#N)(c3nc4ccccc4o3)C(=O)C2=O)cc1
inactive: [1] 9.25% | [2] 33.7% | [3] 5.95% | [4] 6% | [5] -0.7% | [6] 15.2%

NC(=O)C(CCc1ccccc1)(CCc1ccccc1)c1ccc2ccccc2c1
inactive: [1] 19.5% | [2] 11.2% | [3] -2.85% | [4] 6.6% | [5] 29.8% | [6] 46%
